Screens deposited in PubChem BioAssay by several laboratories.
Granule exo inh: LAMP-1 surface exposure blockers, TALL-104 cells – cell-based, flow cytometry, MLPCN library, primary screen | TALL-104 LAMP-1 surface exposure; cells stimulated with thapsigargin and PMA | AID 651702, 2012 | inhibition, % at 10 µM | actives 0.66% (n = 360,000);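 active = inhibition above about 55%, limit read from the data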
PP1 inh: PP1-alpha phosphatase inhibitors, primary screen, counter-screen for PP5 inhibitor project, biochemical, fluorescence, OMFP substrate, single point | Serine/threonine-protein phosphatase PP1-alpha catalytic subunit (Homo sapiens), P62136 | purified PP1alpha | inhibition, % at 6.7 µM | actives 0.9% (n = 320,000);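 active = inhibition above the mean inhibition of all tested compounds plus 3 SD, computed separately for each screening campaign, cut at about 15% in these data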
SKKanGAS inh: S. pyogenes SKKanGAS growth inhibitors in kanamycin, primary screen, streptokinase expression inhibitor project, SKKanGAS strain, BacTiter-Glo luminescence; 6 h; inhibition, % at 7.5 µM; actives 1.3% (n = 300,000);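 active = mean replicate score, as percent of positive control median, at least 50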;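 note: strain carries kanamycin resistance gene driven by streptokinase promoter and grows in 40 µg/ml kanamycin; loss of luminescence reflects streptokinase promoter inhibition or plain growth inhibition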
PP5 primary: PP5 phosphatase inhibitors, primary screen, biochemical, fluorescence. purified PP5c, OMFP substrate fluorescence. Serine/threonine-protein phosphatase 5 (Homo sapiens), P53041. AID 1987, 2009. inhibition, % at 6.7 µM. actives 0.18% (n = 320,000);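 active = inhibition above the campaign's mean inhibition across all tested compounds plus 3 SD, cut at about 9.5% in these data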
Target sequence (P53041 whole entry, looked up): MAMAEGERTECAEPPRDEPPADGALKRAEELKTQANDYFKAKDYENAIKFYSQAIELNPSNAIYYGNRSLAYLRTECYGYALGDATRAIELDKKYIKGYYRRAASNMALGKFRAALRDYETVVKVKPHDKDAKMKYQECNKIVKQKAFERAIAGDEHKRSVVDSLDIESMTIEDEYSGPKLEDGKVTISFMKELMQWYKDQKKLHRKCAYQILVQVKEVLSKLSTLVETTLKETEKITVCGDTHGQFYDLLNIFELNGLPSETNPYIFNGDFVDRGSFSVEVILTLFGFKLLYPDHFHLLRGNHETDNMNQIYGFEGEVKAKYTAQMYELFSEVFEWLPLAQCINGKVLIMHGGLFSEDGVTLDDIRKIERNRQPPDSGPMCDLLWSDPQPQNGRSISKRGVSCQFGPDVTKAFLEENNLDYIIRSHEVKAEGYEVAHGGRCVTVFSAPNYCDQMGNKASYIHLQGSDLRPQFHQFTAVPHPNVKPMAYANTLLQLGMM
IDE cell activ: human IDE activators in live cells, primary screen, fluorescence polarization, HEK cells, FAbeta-B substrate. FAbeta-B cleavage; 0% vehicle, 100% cell-free pure enzyme wells. activation, % at 5.96 µM. actives 0.073% (n = 340,000);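 active = activation above the mean of all tested compounds plus 3 SD, set per screening campaign, cut at about 17% in these data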
IDE cell inh: human IDE inhibitors in live cells, primary screen, fluorescence polarization, HEK cells, FAbetaB substrate. Insulin-degrading enzyme (Homo sapiens), P14735. actives 0.41% (n = 320,000). AID 434962, 2010. FAbetaB cleavage. inhibition, % at 5.59 µM;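 active = percent inhibition above the average of all tested compounds plus 3 SD, set per screening campaign, cut at about 16% in these data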;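 note: IDE supplied by intact live HEK cells; FP after avidin binding of uncleaved biotin substrate so inhibition keeps polarization high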
PP1 inh confirm: PP1 phosphatase inhibitors, confirmation, biochemical, fluorescence, OMFP substrate, triplicate | shares compounds with PP1 inh | purified PP1alpha | inhibition, % at 6.7 µM | actives 52% (n = 1,900);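 active = mean PP1 inhibition above a set limit taken from the earlier primary screen, cut at about 15% in these data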
PP5 inh counter: PP5 phosphatase inhibition by PP1 hits, confirmation, counter-screen for PP1 inhibitor project, biochemical, fluorescence, triplicate. actives 4% (n = 1,900). purified PP5c, OMFP fluorescence. shares compounds with PP1 inh. AID 2360, 2010. inhibition, % at 6.7 µM;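 active = mean PP5 inhibition over triplicate wells above about 9.5% taken from the earlier PP1 screen, limit read from the data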
Large screens that a line does not name were inactive (follow-up assays come after a bar, where shown). Most compounds without a hit are left out; they make up all but 2.8% or so of the library.

CCOC(=O)C1(Cc2cccc(Cl)c2)CCCN(C(=O)CN2C(=O)CSC2=O)C1 (stereo not given)	PP1 inh 19 | PP1 inh confirm inactive | PP5 inh counter inactive
Cc1ccc(-c2nn(-c3ccccc3)cc2C2CC(c3cccs3)=NN2C(=O)CCC(=O)O)cc1 (stereo not given)	PP1 inh 19 | PP1 inh confirm inactive | PP5 inh counter inactive
COc1cccc(CN(C)C(=O)COc2cccc3c2OC(C)(C)C3)c1OC	none (no result: PP1 inh, SKKanGAS inh, PP5 primary, IDE cell inh)
O=C1NC(=S)NC1(c1ccccc1)c1ccccc1	none (no result: PP1 inh, SKKanGAS inh, PP5 primary, IDE cell inh)
CCC(=O)Nc1cc(C(=O)OCc2ccc(C(=O)Oc3ccccc3)cc2)ccc1C	none
O=C(Nc1nnc(S(=O)(=O)N2CCCCC2)s1)c1cccc(Br)c1	none
CC(=O)Nc1ccc2c(c1)C(=O)c1cccc(C(=O)O)c1-2	none (no result: PP1 inh, SKKanGAS inh, PP5 primary, IDE cell inh)
CC(C)(C)c1cc(NCCCn2ccnc2)n2ncc(-c3ccccc3)c2n1	PP1 inh 21 (no result: IDE cell activ) | PP1 inh confirm inactive | PP5 inh counter inactive
O=C(c1cccc(C(=O)N2CCN(c3ncccn3)CC2)c1)N1CCN(c2ncccn2)CC1	none
CCCCC1=CC2=CC(=O)C(C)(OC(=O)CC)C(=O)C2=CN1CCc1c[nH]c2ccccc12 (stereo not given)	PP1 inh 20 | PP1 inh confirm inactive | PP5 inh counter inactive
O=[N+]([O-])c1ccc(/C=N/Nc2ccnc3cc(Cl)ccc23)o1	SKKanGAS inh inconclusive
O=C(O)c1cc(-c2cccs2)nn1-c1ccccc1	PP1 inh 28 | PP1 inh confirm 24 | PP5 inh counter inactive
CCOc1ccc2nc(NC(=O)c3ccco3)sc2c1	none
Cc1ccc(-n2c(O)c(C=Nc3ccccc3-c3n[nH]c(=S)[nH]c3=O)c3ccccc3c2=O)cc1C	SKKanGAS inh inconclusive (no result: PP1 inh, PP5 primary, IDE cell inh)
O=C1OC(=O)C2C3CCC(O3)C12 (stereo not given)	PP1 inh 75, PP5 primary 67 (no result: Granule exo inh, SKKanGAS inh, IDE cell activ) | PP1 inh confirm 46 | PP5 inh counter 51
NC(=O)CC(NC(=O)Cc1cccc2ccccc12)c1ccc(NCCOc2ccccc2)c([N+](=O)[O-])c1 (stereo not given)	PP1 inh 23 | PP1 inh confirm 27 | PP5 inh counter inactive
COc1cccc(C(=O)NN2CC(O)=C(c3nc(C)cs3)C2=N)c1	none
Cc1ccc2nc(-c3cccnc3)c(Nc3ccccc3C)n2c1	none
Cc1ccccc1NC(=O)C(=O)NNC(=O)COc1ccc2ccccc2c1	PP1 inh 18, SKKanGAS inh inconclusive | PP1 inh confirm inactive | PP5 inh counter inactive
O=C(Nc1nnc(-c2ccccc2Cl)o1)c1nc2ccccc2s1	PP1 inh 40, SKKanGAS inh 95 | PP1 inh confirm 31 | PP5 inh counter inactive
CC1=Nc2nc(N3CCCCC3)c(C#N)c3c4c(nc(c23)N1)N(c1ccc(C(C)C)cc1)C(=O)C4	PP1 inh 20 | PP1 inh confirm 16 | PP5 inh counter inactive
Cc1ccccc1NC(=O)CCc1nnc2ccc(N3CCC4(CC3)OCCO4)nn12	none
Cc1cc(C)c(NC(=O)CC(=O)c2ccccc2)c(Cl)c1	none
Cc1ccccc1Nc1c(-c2ccccn2)nc2ccccn12	PP1 inh 34 | PP1 inh confirm inactive | PP5 inh counter inactive
CCN(CC)c1nc2c(c(=O)n(C)c(=O)n2C)n1CCCc1ccccc1	none
COCC(=O)N(C)C[C@H]1N[C@@](C)(C(=O)OC)[C@H]2C(=O)N(C)C(=O)[C@@H]12	none (no result: PP1 inh, SKKanGAS inh, PP5 primary)
Oc1c(C(Nc2nc3ccccc3s2)c2ccco2)ccc2cccnc12 (stereo not given)	PP1 inh 29, SKKanGAS inh 107 | PP1 inh confirm 19 | PP5 inh counter inactive
CCOc1ccc2nc(NC(=O)Nc3ccccc3)sc2c1	none
O=C(Cn1cc[n+](CC(=O)c2ccc(Cl)cc2Cl)c1)c1ccc(Cl)cc1Cl	PP1 inh 18 (no result: IDE cell activ) | PP1 inh confirm inactive | PP5 inh counter inactive
Cc1nc2cc(-c3ccc(Cl)cc3)nn2c(NCCN(C)C)c1C	none
COCCN(C(=O)CCSc1ccc(F)cc1)c1c(N)n(Cc2ccccc2)c(=O)[nH]c1=O	none (no result: SKKanGAS inh)
CCOC(=O)C1CCCN(C(=S)NC2CCCC2)C1 (stereo not given)	none
CSc1ccc(S(=O)(=O)NCc2ccccc2Cl)cc1	none
COc1ccc(-c2oc3ccccc3c2C#Cc2cncn2C)cc1	PP1 inh 18 (no result: SKKanGAS inh) | PP1 inh confirm 25 | PP5 inh counter inactive
O=[N+]([O-])c1ccc(S(=O)(=O)Nc2ccc(-c3ccc(N4CCCC4)nn3)cc2)cc1	none
COc1ccc(CNC(=O)C2CC(c3ccc(OC)cc3)=NO2)cc1 (stereo not given)	none
CCCC(=O)NC(c1ccc(Cl)cc1Cl)c1ccc2cccnc2c1O (stereo not given)	PP1 inh 26, SKKanGAS inh 89 | PP1 inh confirm 21 | PP5 inh counter inactive
O=C(C1CN(C(=O)c2cc3ccccc3o2)c2ccccc2O1)N1CCCCC1 (stereo not given)	none (no result: PP1 inh, SKKanGAS inh, PP5 primary, IDE cell activ, IDE cell inh)
Cn1c(=O)oc2cc(S(=O)(=O)Nc3cccc(C(=O)O)c3)ccc21	PP1 inh 42 (no result: SKKanGAS inh) | PP1 inh confirm inactive | PP5 inh counter inactive
Cc1c(NC(=O)c2cccc(-c3cc4ccccc4oc3=O)c2)cccc1-c1nc2ncccc2o1	PP1 inh 23 | PP1 inh confirm 31 | PP5 inh counter inactive
COc1ccc2[nH]c(=O)c(CN(Cc3cccs3)S(=O)(=O)c3cccc4nsnc34)cc2c1	none
Cc1cc(NC(=O)COC(=O)C(Nc2ccc(C(F)(F)F)cc2Cl)C(C)C)no1 (stereo not given)	none
O=C(c1ccc(Cl)cc1)n1c(NCc2ccccc2)n[nH]c1=S	none
CCCOc1ccc(N)cc1N	PP1 inh 16, PP5 primary 11 | PP1 inh confirm inactive | PP5 inh counter 24
O=C(c1cc(-c2ccco2)on1)N1CCN(C(c2ccccc2)c2ccccc2)CC1	PP1 inh 19 | PP1 inh confirm inactive | PP5 inh counter inactive
CC1CCc2[nH]nc(C(=O)O)c2C1 (stereo not given)	none
COc1cccc(/C=C2\SC(=S)N(CCCC(=O)Nc3ccc(C(=O)O)cc3)C2=O)c1	none
COc1ccc(/C=N/Nc2cc(OC)ncn2)cc1	none
COc1ccc(-c2coc3c(CN4CCCCC4)c(O)c(CN4CCCCC4)c(O)c3c2=O)cc1	PP1 inh 29 (no result: Granule exo inh, IDE cell activ) | PP1 inh confirm inactive | PP5 inh counter inactive
